According to PubChem BioAssay AID720724 (Broad Institute, 2013):
Potency and affinity values are given separately. Activity calls are given as the source filed them.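 The calls were made as follows: active = signal falls with a fitted half-maximal dose at most twice the top dose, in every run; inconclusive = steady partial drop, poor fit, or runs disagree; inactive = flat, rising or too weak in every run.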

assay: inhibitors of control Renilla luciferase reporter, dose response, counter-screen for Shn3 3'UTR targeting project, Clone20-Shn3RL cells, dual-Glo, cherry-pick, set 2 (AID 720724); conditions: renilla luciferase luminescence, 24 h; series mostly up to 35 µM

SMILES | outcome
CC(C)(C)C(=O)Nc1ccc(NC(=O)c2ccco2)nc1 | inactive
COc1ccccc1NC(=O)Cn1cc(C(=O)C2CC2)c2ccccc21 | inactive
CCCCN1CC(COCc2ccccc2)Oc2cccc(Oc3ccc(C(C)C)cc3)c2S1(=O)=O (stereo unspecified) | inactive
CCOC(=O)c1oc2ccc(S(=O)(=O)n3nc(-c4ccc(OC)cc4)cc3N)cc2c1C | inactive
Cc1ccc(-c2nc3ncccc3o2)cc1NC(=O)c1sc2ccccc2c1Cl | inactive
O=C(NCCc1ccccc1)c1ccc2c(c1)OCCO2 | inactive
CCSc1nnc(NC(=O)c2nc(S(=O)(=O)Cc3ccc(F)cc3)ncc2Cl)s1 | inactive
CCOc1ccc(N(C)S(=O)(=O)c2cc(-c3cc(C)no3)ccc2C(C)C)cc1 | inactive
CCCCOCCCNc1ncnc2c1[nH]c1ccccc12 | inactive
Cn1c(=O)c2c(nc(NCc3ccco3)n2CCc2ccccc2)n(C)c1=O | inactive
Cc1nc(SCC(=O)Nc2nc3ccccc3s2)c(C#N)c(C)c1C | inactive
CC(C)[C@H](NC(=O)OC(C)(C)C)c1nnc(S(=O)(=O)Cc2c(F)cccc2Cl)o1 | inactive
COc1ccc(CNC(=O)C(c2ccc(C)cc2)N(Cc2cccs2)C(=O)c2ccc3c(c2)OCCO3)cc1 (stereo unspecified) | inactive
Cc1cccc(-c2noc(CN(C(=O)C(c3ccccc3)c3ccccc3)C(C)C)n2)c1 | inactive
CC(C)CCOc1cccc(OCC(=O)Nc2ccncc2)c1 | inactive
COc1cc(NC(=O)c2cccc3c(-c4cccnc4)coc23)cc(OC)c1OC | inactive
